Assay results published in PubChem BioAssay (NCATS).
The source made the active and inactive calls. Calls follow the shape of the dose curve; as a rule, active = well fitted curve in the direction sought with a large enough effect; inconclusive = small, poorly fitted or top-dose-only effect, or another doubt; inactive = no such curve, though single readings can be large or run the other way.

target: Hexokinase-4 (Homo sapiens) + Glucokinase regulatory protein (Homo sapiens) (UniProt P35557+Q14397); test: qHTS assay for inhibitors of recombinant human GCK-GKRP interaction: HTRF assay (AID 743207); settings: recombinant GCK-GKRP HTRF binding, 60 min; series mostly up to 57.5 µM
Source text: Glucokinase (GCK) is a glucose sensor in hepatocytes and pancreatic beta-cells. Hepatic GCK is regulated by glucokinase regulatory protein (GKRP), which is predominantly localized to the liver. GKRP binds to GCK inhibiting its activity in the fasting state while in the presence of glucose the GKRP is displaced. There is an additional layer of regulation by fructose 1-phosphate and fructose 6-phosphate, which inhibit and enhance the GCK-GKRP interaction, respectively. GCK plays a role in glucose homeostasis and there is an interest in the development of strategies to activate GCK to lower blood glucose levels in type 2 diabetes. To date the majority of effort has focused on direct activation of GCK and the assays developed herein look to activate GCK by inhibiting its binding to GKRP. A compound that inhibits the interaction of GCK with GKRP could be important for the treatment of diabetes and can also be used as a tool compound to further elucidate GCK-GKRP biology. To that end, we have developed an HTS biochemical assay using HTRF technology for to interrogate the GCK-GKRP interaction. This assay was screened against a small compound library to look for modulators of activity.
3 uL of 5 nM GST-GCK and 5 nM FLAG-GKRP proteins with 2 uM S6P (columns 1-2, 4-48; Millipore, Billerica, MA) are dispensed into Greiner, white solid-bottom 1536-well assay plates; columns 3 receive buffer without GCK as a control for maximum inhibition. Buffer contains 2 mM MgCl2, 25 mM KCl, 25 mM Hepes, 1 mM DTT, 0.1% Tween 20 and 0.025% BSA and the pH was adjusted to 7.1. Compounds (23 nL) are then transferred via Kalypsys pin tool equipped with 1536-pin array (10 nL slotted pins, V&P Scientific, San Diego, CA). The library compounds are in columns 5-48 and columns 1-4 serve as controls with DMSO in columns 1 and 3 and 26 mM 1:1.5 fold serial of gluckokinase activator (GKA-EMD) in column 2 and 26 mM of the glucokinase activator (GKA-EMD) in column 4. Following addition of compound, 1 uL of detection antibodies (anti-Flag XL 665 and anti-GST K in reconstitution buffer from Cisbio, Bedford, MA; 0.7 ng/well and 0.0945 ng/well, respectively) is added, and the mixture is allowed to equilibrate for 60 minutes at room temperature. Data are normalized to DMSO-treated control columns with (maximum signal) and without (minimum signal) enzyme. Plates were read on an Envision plate reader (PerkinElmer, Shelton, CT, USA) with excitation at 320 nm and dual-wavelength detection at the Fret donor wavelength (615 nm) and the FRET acceptor wavelength (665 nm).

Sequence of Hexokinase-4 (Homo sapiens) + Glucokinase regulatory protein (Homo sapiens) (P35557 whole entry, looked up): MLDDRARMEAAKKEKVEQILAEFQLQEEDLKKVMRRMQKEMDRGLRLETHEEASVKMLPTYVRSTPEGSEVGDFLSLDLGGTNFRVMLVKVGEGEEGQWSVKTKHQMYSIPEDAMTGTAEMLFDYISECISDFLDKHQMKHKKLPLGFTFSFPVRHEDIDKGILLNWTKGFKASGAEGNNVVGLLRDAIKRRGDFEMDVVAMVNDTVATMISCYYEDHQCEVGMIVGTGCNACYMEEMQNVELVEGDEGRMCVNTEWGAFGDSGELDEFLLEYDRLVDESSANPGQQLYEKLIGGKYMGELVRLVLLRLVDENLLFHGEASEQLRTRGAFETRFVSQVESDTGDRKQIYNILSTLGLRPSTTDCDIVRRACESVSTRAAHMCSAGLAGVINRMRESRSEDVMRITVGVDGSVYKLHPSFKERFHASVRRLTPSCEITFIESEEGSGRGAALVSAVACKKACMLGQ
Sequence of Hexokinase-4 (Homo sapiens) + Glucokinase regulatory protein (Homo sapiens) (Q14397 whole entry, looked up): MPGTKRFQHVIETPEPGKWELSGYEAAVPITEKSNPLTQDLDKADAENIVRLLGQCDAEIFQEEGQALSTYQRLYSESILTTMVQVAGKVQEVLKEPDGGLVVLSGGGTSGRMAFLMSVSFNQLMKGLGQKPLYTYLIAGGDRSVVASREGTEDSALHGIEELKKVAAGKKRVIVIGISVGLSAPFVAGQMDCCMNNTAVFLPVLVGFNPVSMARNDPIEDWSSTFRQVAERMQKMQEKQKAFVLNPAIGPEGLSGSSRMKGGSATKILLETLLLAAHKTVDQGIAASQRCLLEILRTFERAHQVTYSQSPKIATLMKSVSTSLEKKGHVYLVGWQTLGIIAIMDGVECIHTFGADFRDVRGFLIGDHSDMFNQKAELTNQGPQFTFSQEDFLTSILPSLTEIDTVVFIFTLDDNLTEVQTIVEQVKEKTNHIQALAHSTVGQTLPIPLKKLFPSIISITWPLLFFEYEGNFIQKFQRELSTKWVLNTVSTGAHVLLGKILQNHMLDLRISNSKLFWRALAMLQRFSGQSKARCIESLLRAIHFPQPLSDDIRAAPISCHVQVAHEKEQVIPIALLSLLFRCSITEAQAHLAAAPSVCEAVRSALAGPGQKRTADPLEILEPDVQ

Row | SMILES | outcome
1 | O=c1[nH]c2ccccc2n1CCCN1CCC(n2c(=O)[nH]c3cc(Cl)ccc32)CC1 | inactive
2 | Cc1cccc(C)c1NC1=NCCCS1 | inactive
3 | Fc1ccc(C(OCCN2CCN(CCCc3ccccc3)CC2)c2ccc(F)cc2)cc1 | inactive
4 | CN1C[C@H](CNC(=O)OCc2ccccc2)C[C@@H]2c3cccc4c3c(cn4C)C[C@H]21 | inactive
5 | COC[C@H]1OC(=O)c2coc3c2[C@@]1(C)C1=C(C3=O)C2CCC(=O)[C@@]2(C)C[C@H]1OC(C)=O (stereo not given in full) | inactive
6 | NN=C(N)N | inactive
7 | CCCC(C)(COC(N)=O)COC(=O)NC(C)C (stereo not given) | inactive
8 | NCC1(CC(=O)O)CCCCC1 | inactive
9 | c1ccc2c(c1)OCC(C1=NCCN1)O2 (stereo not given) | inactive
10 | CC[C@@H](CO)NC(=O)[C@@H]1C=C2c3cccc4[nH]cc(c34)C[C@H]2N(C)C1 | inactive
11 | CC(=O)[C@H]1CC[C@H]2[C@@H]3CC[C@H]4C[C@](C)(O)CC[C@]4(C)[C@H]3CC[C@]12C | inactive
12 | CC(O)(CS(=O)(=O)c1ccc(F)cc1)C(=O)Nc1ccc(C#N)c(C(F)(F)F)c1 (stereo not given) | inactive
13 | Cc1ncc(CNC(=O)N(CCCl)N=O)c(N)n1 | inactive
14 | CNCC(O)c1ccc(O)cc1 (stereo not given) | inactive
15 | CCCN1CCC[C@@H]2Cc3[nH]ncc3C[C@H]21 | inactive
16 | C[C@@H]1O[C@@H](O[C@H]2C[C@@H](O)[C@]3(CO)[C@H]4[C@H](O)C[C@]5(C)[C@@H](C6=CC(=O)OC6)CC[C@]5(O)[C@@H]4CC[C@]3(O)C2)[C@H](O)[C@H](O)[C@H]1O | inactive
17 | O=C1NCN(c2ccccc2)C12CCN(CC1COc3ccccc3O1)CC2 (stereo not given) | inactive
18 | NCC(O)c1ccc(O)cc1 (stereo not given) | inactive

Row | SMILES | outcome
19 | C=C(C)[C@H]1Cc2c(ccc3c2O[C@@H]2COc4cc(OC)c(OC)cc4[C@@H]2C3=O)O1 | inactive
20 | Cc1cccc(C)c1NC(=O)CN1CCCC1=O | inactive
21 | COc1ccccc1N1CCNCC1 | inactive
22 | NCC(CC(=O)O)c1ccc(Cl)cc1 (stereo not given) | inactive
23 | C[C@]12CCC(=O)C(O)=C1CC[C@@H]1[C@@H]2CC[C@]2(C)C(=O)CC[C@@H]12 | inactive
24 | O=c1[nH]c2ccccc2n1C1CCN(CCCC(c2ccc(F)cc2)c2ccc(F)cc2)CC1 | inactive
25 | COc1ccc(C(CN(C)C)C2(O)CCCCC2)cc1 (stereo not given) | inactive
26 | Nc1ccncc1 | inactive
27 | CC[C@@H](CO)NC(=O)[C@@H]1C=C2c3cccc4c3c(cn4C)C[C@H]2N(C)C1 | inactive
28 | CCCN1CCC[C@@H]2Cc3nc(N)ncc3C[C@H]21 | inactive
29 | CC(=O)[C@H]1CC[C@H]2[C@@H]3CC[C@H]4C[C@H](O)CC[C@]4(C)[C@H]3C(=O)C[C@]12C | inactive
30 | c1ccc(C2CC2)c(OCC2=NCCN2)c1 | inactive
31 | CC(CCc1ccccc1)NC(C)C(O)c1ccc(O)cc1 (stereo not given) | inactive
32 | CC(C)=CCOc1c2occc2cc2ccc(=O)oc12 | inactive
33 | Cc1ccc(S(=O)(=O)N[C@@H](CCCCN)C(=O)CCl)cc1 | inactive
34 | N#CC(C#N)=Cc1ccc(O)c(O)c1 | inactive
35 | CCC1(C2=NCCN2)Cc2ccccc2O1 (stereo not given) | inactive
